From ChEMBL document CHEMBL1961873, “Compounds: GSK PKIS; Assays: Nanosyn kinase panel” (2012)

Experiments:
[1] = biological target: Sphingosine kinase 1 (Homo sapiens) (UniProt Q9NYA1); conditions: at 1 µM;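 also: mean SPHK1 inhibition value reported from the GSK PKIS kinase panel screen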
[2] = biological target: T1, Sphingosine kinase 2 (Homo sapiens) (UniProt Q9NRA0); conditions: at 0.1 µM
T1 sequence (whole entry): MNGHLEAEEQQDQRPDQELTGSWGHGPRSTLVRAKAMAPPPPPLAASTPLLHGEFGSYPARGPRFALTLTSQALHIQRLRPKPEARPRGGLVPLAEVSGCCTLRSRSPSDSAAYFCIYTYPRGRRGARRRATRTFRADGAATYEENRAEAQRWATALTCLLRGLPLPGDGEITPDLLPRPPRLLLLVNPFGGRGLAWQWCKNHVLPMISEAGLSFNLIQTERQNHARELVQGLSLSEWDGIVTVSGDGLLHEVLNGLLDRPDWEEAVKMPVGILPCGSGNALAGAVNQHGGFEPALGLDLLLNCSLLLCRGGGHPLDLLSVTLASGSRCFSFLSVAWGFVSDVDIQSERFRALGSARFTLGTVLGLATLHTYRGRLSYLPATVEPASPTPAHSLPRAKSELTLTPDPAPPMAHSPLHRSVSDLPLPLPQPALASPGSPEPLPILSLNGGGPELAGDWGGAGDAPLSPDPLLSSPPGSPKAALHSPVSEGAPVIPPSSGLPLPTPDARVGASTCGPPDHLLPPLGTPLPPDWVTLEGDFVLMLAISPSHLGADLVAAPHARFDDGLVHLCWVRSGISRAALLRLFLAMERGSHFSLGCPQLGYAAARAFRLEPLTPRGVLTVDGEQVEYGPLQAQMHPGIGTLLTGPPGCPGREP

[3] = biological target: T1, Sphingosine kinase 2 (Homo sapiens); conditions: at 1 µM
[4] = biological target: Casein kinase II subunit alpha (Homo sapiens) (UniProt P68400); conditions: at 0.1 µM
[5] = biological target: Casein kinase II subunit alpha (Homo sapiens) (UniProt P68400); conditions: at 1 µM
[6] = biological target: T2, Inhibitor of nuclear factor kappa-B kinase subunit alpha (Homo sapiens) (UniProt O15111); conditions: at 0.1 µM
T2 sequence (whole entry): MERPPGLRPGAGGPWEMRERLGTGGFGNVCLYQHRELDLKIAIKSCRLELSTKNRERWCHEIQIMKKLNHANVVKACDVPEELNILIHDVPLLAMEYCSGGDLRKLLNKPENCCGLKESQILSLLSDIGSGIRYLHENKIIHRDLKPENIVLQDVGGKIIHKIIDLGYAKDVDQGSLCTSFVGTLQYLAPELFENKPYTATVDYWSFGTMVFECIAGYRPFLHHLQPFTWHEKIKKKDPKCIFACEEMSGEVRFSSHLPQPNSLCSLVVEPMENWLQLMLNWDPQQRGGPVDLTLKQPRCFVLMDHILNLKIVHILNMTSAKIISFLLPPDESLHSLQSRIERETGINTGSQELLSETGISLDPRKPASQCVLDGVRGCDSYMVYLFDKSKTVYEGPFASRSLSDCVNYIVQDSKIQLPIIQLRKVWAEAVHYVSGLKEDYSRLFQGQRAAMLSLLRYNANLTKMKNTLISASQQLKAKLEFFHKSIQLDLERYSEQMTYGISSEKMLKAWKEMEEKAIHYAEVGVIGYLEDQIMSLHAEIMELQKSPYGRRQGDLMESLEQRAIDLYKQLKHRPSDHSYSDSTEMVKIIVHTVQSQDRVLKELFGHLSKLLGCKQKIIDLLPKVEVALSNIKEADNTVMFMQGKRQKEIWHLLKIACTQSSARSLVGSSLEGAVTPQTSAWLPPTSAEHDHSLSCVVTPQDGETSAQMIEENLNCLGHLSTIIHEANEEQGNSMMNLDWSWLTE

[7] = biological target: T2, Inhibitor of nuclear factor kappa-B kinase subunit alpha (Homo sapiens); conditions: at 1 µM
[8] = biological target: T3, Inhibitor of nuclear factor kappa-B kinase subunit beta (Homo sapiens) (UniProt O14920); conditions: at 0.1 µM
T3 sequence (whole entry): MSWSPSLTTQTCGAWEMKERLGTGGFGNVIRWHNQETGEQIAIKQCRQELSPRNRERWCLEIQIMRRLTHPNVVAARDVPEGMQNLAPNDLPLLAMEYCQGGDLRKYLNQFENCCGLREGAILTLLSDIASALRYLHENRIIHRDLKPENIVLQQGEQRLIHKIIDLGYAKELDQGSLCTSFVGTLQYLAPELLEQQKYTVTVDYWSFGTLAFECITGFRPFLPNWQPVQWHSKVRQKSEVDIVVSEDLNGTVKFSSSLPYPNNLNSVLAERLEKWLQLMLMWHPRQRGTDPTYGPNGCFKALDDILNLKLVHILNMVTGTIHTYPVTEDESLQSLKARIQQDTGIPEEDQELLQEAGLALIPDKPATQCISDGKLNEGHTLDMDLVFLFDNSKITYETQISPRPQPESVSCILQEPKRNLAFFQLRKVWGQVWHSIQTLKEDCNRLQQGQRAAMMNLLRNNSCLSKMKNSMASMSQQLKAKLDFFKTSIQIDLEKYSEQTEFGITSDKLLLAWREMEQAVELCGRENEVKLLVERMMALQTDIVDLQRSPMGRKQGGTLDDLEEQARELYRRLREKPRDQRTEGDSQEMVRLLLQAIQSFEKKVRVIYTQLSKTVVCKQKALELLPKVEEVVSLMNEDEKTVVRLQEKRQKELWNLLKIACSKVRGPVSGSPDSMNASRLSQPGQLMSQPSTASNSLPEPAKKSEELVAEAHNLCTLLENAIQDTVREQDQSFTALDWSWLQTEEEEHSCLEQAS

[9] = biological target: T3, Inhibitor of nuclear factor kappa-B kinase subunit beta (Homo sapiens); conditions: at 1 µM
[10] = biological target: T4, Inhibitor of nuclear factor kappa-B kinase subunit epsilon (Homo sapiens) (UniProt Q14164); conditions: at 0.1 µM;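 also: mean inhibition of IKKε reported, from the GSK PKIS dataset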
T4 sequence (whole entry): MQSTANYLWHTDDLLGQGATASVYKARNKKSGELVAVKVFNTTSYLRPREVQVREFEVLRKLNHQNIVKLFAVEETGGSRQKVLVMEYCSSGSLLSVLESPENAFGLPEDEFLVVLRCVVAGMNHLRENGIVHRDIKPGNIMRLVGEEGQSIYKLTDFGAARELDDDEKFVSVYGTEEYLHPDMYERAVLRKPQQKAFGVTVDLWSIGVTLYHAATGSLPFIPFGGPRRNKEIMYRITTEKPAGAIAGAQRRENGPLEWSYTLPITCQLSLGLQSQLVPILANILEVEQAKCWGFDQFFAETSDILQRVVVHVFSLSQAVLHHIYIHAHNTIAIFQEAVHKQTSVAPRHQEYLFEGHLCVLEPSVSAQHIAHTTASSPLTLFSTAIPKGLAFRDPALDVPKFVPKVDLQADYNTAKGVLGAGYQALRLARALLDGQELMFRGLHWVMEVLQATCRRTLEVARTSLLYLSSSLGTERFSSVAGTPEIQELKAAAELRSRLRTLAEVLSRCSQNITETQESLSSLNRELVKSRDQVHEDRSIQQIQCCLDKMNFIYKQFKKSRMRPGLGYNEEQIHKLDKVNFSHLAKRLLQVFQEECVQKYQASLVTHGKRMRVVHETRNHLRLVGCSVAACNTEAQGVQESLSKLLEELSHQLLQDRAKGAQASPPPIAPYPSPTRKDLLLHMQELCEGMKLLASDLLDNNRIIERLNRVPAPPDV

Sphingosine kinase 1 (Homo sapiens), sequence (Q9NYA1 whole entry): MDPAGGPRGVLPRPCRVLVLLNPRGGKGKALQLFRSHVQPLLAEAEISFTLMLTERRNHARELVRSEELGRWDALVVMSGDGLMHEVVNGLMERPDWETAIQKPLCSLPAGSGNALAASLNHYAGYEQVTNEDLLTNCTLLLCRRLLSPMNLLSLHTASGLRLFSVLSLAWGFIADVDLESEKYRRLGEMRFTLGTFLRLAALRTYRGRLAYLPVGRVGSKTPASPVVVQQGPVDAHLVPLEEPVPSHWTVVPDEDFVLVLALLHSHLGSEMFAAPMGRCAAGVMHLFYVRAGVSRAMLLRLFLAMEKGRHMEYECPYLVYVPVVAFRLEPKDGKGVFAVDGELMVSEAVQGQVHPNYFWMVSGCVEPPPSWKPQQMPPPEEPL
Casein kinase II subunit alpha (Homo sapiens), sequence (P68400 whole entry, looked up): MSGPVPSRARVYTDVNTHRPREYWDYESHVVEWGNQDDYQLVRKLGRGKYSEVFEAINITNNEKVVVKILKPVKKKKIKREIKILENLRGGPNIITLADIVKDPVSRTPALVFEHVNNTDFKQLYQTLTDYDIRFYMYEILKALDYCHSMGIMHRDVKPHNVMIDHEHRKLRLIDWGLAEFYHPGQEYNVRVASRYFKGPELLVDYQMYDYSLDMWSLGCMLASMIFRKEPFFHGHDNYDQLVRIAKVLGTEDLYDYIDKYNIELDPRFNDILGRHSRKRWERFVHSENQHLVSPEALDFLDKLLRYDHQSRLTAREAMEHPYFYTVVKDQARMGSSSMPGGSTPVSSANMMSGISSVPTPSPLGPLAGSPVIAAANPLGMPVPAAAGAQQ

Row | SMILES | inhibition [1] | inhibition [2] | inhibition [3] | inhibition [4] | inhibition [5] | inhibition [6] | inhibition [7] | inhibition [8] | inhibition [9] | inhibition [10]
1 | N#Cc1cccc(Nc2nccc(-c3cnn4ncccc34)n2)c1 | -1.39% | 0% | -6.48% | 20.4% | 63.9% | 9.53% | 31% | 7.83% | 20.5% | 7.68%
2 | CS(=O)(=O)Nc1cccc(-c2ccc3c(NC(=O)C4CC4)n[nH]c3c2)c1 | -0.74% | 1% | 0.16% | -2.9% | -3.51% | -2.77% | -6.36% | 8.91% | 3.62% | 2.67%
3 | Cc1cc(O)cc(C)c1/C=C/c1cncc(C(=O)N(C)C)c1 | -0.49% | -0.12% | 0.05% | 4.25% | 5.95% | 5.21% | 9.29% | 6.05% | 2.23% | 2.77%
4 | Nc1ccc(C#Cc2cncnc2Nc2ccc(OCc3cccc(F)c3)c(Cl)c2)cc1 | -2.59% | -3.76% | 0% | 4.6% | 2.02% | 0.36% | 2.27% | 4.1% | 4.66% | 3.63%
5 | NC(=O)c1sc(-n2cnc3ccccc32)cc1OCc1ccccc1Br | -0.07% | 1.77% | 0% | 5.03% | 5.76% | 4.61% | 7.53% | 4.02% | 5.66% | 8.4%
6 | COc1cccc(-n2nc(C)c3c(N/N=C(\C)c4ccncc4)ncnc32)c1 | 2.22% | 0.03% | 0% | 2.16% | 6.88% | 1.96% | -2.68% | 1.3% | 1.94% | -1.8%
7 | FC(F)(F)c1ccc(-c2nn3ncccc3c2-c2ccnc(Nc3ccc4c(c3)OCCO4)n2)cc1 | 0.29% | 3.37% | 4.75% | 8.02% | 19.8% | 1.17% | 0.75% | 0.04% | 2.22% | 1.97%
8 | CCCN1CCCC(c2ccc(Nc3nc(Nc4cc(F)ccc4C(N)=O)c4cc[nH]c4n3)c(OC)c2)C1 (stereo not given) | 3.56% | 1.62% | -1.24% | 33.5% | 66.2% | 6.24% | 4.21% | 8.08% | 4.25% | 4.93%
9 | NS(=O)(=O)c1ccc(NC=C2C(=O)Nc3ccc4ncsc4c32)cc1 | 3.96% | 1.68% | 2.35% | 15.7% | 46.4% | 13.6% | 23.5% | 10.6% | 19.2% | 19.3%
10 | NC(=O)c1cccc(Nc2nccc(Nc3cccc(F)c3)n2)c1 | 0.76% | 0% | 0.34% | 1.61% | 3.67% | 0.56% | 4.67% | 6.25% | 22.3% | 2.08%
11 | c1ccc(Nc2ncc(-c3ccccc3)o2)cc1 | 5.25% | 0.84% | 7.14% | 8.1% | 4.81% | 4.42% | 6.78% | 5.92% | 7.79% | 3.13%
12 | CN(c1ccc(NC(=O)Nc2ccc(OC(F)(F)F)cc2)cc1)c1ccnc(Nc2cccc(S(N)(=O)=O)c2)n1 | 0.54% | -0.4% | 1.23% | 2.7% | 1.68% | 8.41% | 3.54% | 3.29% | 2.85% | 5.07%
13 | Nc1nccc(C#Cc2cncnc2Nc2ccc(OCc3cccc(F)c3)c(Cl)c2)n1 | -0.71% | 0.13% | -9.13% | 1.6% | 2.69% | 7.39% | 2.46% | 2.27% | -0.17% | 4.71%
14 | Cc1ccc(NC(=O)CC2CC2)cc1-c1ccc(C(=O)NCC2CC2)cc1 | -1.09% | 0.51% | -0.13% | 4.55% | 8.23% | 0.25% | 1.31% | 3.09% | 3.67% | 4.09%
15 | COc1cc2ncnc(Nc3ccc4c(cnn4Cc4ccccc4)c3)c2cc1OC | 2.19% | 0.07% | 0.14% | -5.08% | 4.31% | 2.23% | 8.23% | 3.63% | 3.81% | 2.69%
16 | Cc1ccc(Nc2ccnc(Nc3cccc(C(N)=O)c3)n2)cc1O | -3.44% | 0.84% | 0.08% | 4.12% | 10.5% | 4.77% | 9.75% | 7.9% | 26.8% | 11.4%
17 | COc1cc(Nc2nccc(-c3cnn4ncccc34)n2)cc(OC)c1 | 0.57% | 0% | 0.21% | 8.84% | 42.7% | 17.4% | 71.4% | 5.71% | 24.5% | 5.75%
18 | Nc1nccc(-c2c(-c3ccc(F)cc3)ncn2CCCN2CCOCC2)n1 | -6.06% | -0.3% | 0.84% | 2.78% | 4.35% | 3.83% | 5.27% | 6.3% | 5.49% | 4.76%
19 | CN(C)C(=O)O[C@@H]1CN[C@@H](C#Cc2cc3ncnc(Nc4ccc(OCc5cccc(F)c5)c(Cl)c4)c3s2)C1 | -1.68% | 0% | 0% | -1.08% | -1.78% | 6.13% | -0.14% | 4.79% | 2.73% | 0.34%
20 | COc1cc(/C=N/Nc2ncnc3c2cnn3C(C)C)ccc1O | 7.48% | -1.04% | 1.89% | 2.91% | 11.8% | -0.1% | -0.51% | 2.79% | -2.39% | 1.71%
